# TRHR PAM – TRH receptor (human) allosteric enhancement; TRHR cells, fluo-8 calcium fluorescence, EC20 TRH enhancement; actives 0.66% (n = 360,000); enhancement, % at 2 µM; in the data active = enhancement above about 30%
#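 TRHR-expressing cells loaded with fluo-8 calcium dye were read kinetically (ex 480/em 530) during compound addition, then stimulated with an EC20 of TRH (10 nM final). Enhancement of the Gq-mediated intracellular calcium response was scored.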
# TRPML1 ag – human mucolipin-1 channel agonism; Q9GZU1; TRPML1-expressing cells, Ca2+ dye fluorescence, FDSS; activation, % (no concentration beside the values); actives 0.12% (n = 410,000); AID 624414; in the data active = activation above about 50%; inconclusive = mostly about 30% to 49%
#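 Kinetic FDSS Ca2+ read in Tet-induced TRPML1-DL cells (ABD Ca8 dye plus quencher, 45-90 min RT loading): baseline, then compound, then 110 s agonist window; EC80 agonist 54-4 at 4uM final added afterwards for a 110 s antagonist window.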
# TRPML1 blocker – inhibitors of human TRPML1 channel; Q9GZU1; TRPML1-inducible cells, Ca2+ dye fluorescence, FDSS; hits give low values; inhibition of EC80 agonist-evoked calcium signal; activity change, negative = inhibition, % (concentration not given with the values); actives 0.02% (n = 390,000); in the data active = activity change below about -50%; inconclusive = between about -30% and that limit;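 note: stimulus is agonist 54-4 at its EC80 concentration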
#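 Tet-induced TRPML1-DL cells loaded with Ca8 no-wash calcium dye were read kinetically on FDSS. Compound addition was followed by EC80 agonist 54-4 (4 uM final); inhibition was read over 110 s.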
# hERG WT inh – inhibitors of human wildtype KCNH2 potassium channel. Q12809. U2OS, BacMam KCNH2, thallium flux FluxOr; hits give low values. activity change, % at 1.84 µM. actives 0.37% (n = 340,000);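 active = maximum activity change below -70%; inconclusive = maximum activity change between -70% and -50%; inactive = maximum activity change above -50%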
# Target sequence (Q12809 whole entry, looked up): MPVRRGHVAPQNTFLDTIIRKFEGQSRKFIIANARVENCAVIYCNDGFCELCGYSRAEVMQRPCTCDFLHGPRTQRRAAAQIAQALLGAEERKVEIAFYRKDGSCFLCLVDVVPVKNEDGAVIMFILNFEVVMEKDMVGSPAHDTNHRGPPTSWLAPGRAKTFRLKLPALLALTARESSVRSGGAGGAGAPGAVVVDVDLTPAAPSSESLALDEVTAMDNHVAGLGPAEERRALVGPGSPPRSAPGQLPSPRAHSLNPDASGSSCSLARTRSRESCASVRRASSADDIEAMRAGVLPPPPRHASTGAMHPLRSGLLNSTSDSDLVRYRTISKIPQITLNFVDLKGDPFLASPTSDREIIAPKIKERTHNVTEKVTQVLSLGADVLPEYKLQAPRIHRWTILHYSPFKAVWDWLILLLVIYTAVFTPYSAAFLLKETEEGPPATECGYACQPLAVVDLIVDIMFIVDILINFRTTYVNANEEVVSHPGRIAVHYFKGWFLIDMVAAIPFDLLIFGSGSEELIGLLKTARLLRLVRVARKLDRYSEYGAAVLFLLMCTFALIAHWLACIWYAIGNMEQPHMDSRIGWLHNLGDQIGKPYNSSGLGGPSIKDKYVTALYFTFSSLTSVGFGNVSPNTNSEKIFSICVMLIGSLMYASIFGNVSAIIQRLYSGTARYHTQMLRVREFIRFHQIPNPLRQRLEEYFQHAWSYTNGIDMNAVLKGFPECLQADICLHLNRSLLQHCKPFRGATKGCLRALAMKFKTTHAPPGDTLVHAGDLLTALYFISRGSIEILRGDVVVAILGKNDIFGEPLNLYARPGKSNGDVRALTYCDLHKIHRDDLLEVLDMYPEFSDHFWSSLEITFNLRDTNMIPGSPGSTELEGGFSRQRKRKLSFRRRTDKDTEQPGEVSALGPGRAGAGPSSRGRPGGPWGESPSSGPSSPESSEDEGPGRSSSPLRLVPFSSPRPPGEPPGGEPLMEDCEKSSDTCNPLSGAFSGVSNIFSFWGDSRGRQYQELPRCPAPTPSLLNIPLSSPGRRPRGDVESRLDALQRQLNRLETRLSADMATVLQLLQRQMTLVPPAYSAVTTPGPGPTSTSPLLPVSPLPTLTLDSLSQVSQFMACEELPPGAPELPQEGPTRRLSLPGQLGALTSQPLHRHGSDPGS
#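 U2OS cells transduced with wild-type KCNH2 virus are loaded with FluxOr dye for 45 min, and thallium flux is measured in kinetic reads before and after stimulation buffer. Rate constants are normalized to DMSO controls.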
# TRHR agonist – agonists of human TRH receptor; TRHR cells, calcium flux fluo-8, FDSS agonist mode; actives 0.18% (n = 360,000); AID 493084; activation, % at 2 µM; P34981; in the data active = activation above about 30%
#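 In this calcium-flux screen, cells bearing human TRHR are dye-loaded with fluo-8, baselined for 10 cycles, then exposed to library compounds; positive kinetic calcium responses during the agonist phase mark hits, with TRH as control.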
# KCNH2 3.1 block – inhibitors of human KCNH2 3.1 potassium channel isoform | U2OS KCNH2 3.1, thallium flux FluxOr; hits give low values | activity change, % (tested at about 1.8 µM) | actives 0.95% (n = 340,000);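 active = maximum activity change below -70%; inconclusive = maximum activity change from -70% to -50%; inactive = maximum activity change above -50%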;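 note: thallium influx rate constant from kinetic fluorescence after stimulation buffer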
#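 Measured as rate of thallium-driven FluxOr signal in transduced U2OS cells carrying the 3.1 channel, read kinetically for 2 min upon stimulation; values are rate constants scaled to DMSO control wells.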
# Hits are given with their value; n = inactive; u = inconclusive; x = no result given. This is a sample that favours compounds with a hit; in the whole collection about 1.7% have one here.
SMILES,TRHR PAM,TRPML1 ag,TRPML1 blocker,hERG WT inh,TRHR agonist,KCNH2 3.1 block
O=C(OCC1OC(n2cnc3c(N(C(=O)c4ccccc4)C(=O)c4ccccc4)ncnc32)C(O)C1F)c1ccccc1 (centres undefined),n,n,n,n,n,-86
CCN(CC1CCCN(CCc2cccc(F)c2)C1)C(=O)c1cc2ccccc2o1 (centres undefined),n,n,n,n,n,-75
Cc1ccc(-n2ncc(C(=O)Nc3ccc4c(c3)OCO4)c2C2CCN(C(=O)OC(C)(C)C)CC2)c(C)c1,n,n,n,x,n,x
COC(=O)C1Cc2c([nH]c3ccccc23)C2(CCN(Cc3ccccc3)CC2)N1 (centres undefined),n,n,n,n,n,-81
Cc1nonc1C(=O)N/N=C/c1ccc([N+](=O)[O-])o1,n,n,n,n,n,n
Cc1c(C(=O)Nc2cccc(Cl)c2)c2ccccn2c1CCc1ccncc1,n,n,n,n,n,-74.2
O=C(Nc1ccc(Br)cn1)c1cccc(C(=O)Nc2ccc(Br)cn2)c1,n,n,n,n,n,-77
CC(=O)Nc1ccc(C(=O)NNC(=O)c2cc([N+](=O)[O-])cc([N+](=O)[O-])c2)cc1,n,n,n,n,n,n
CCCc1ccc(OC(C)c2nc(-c3ccc(-n4cccc4)cc3)no2)cc1 (centres undefined),36,n,n,x,n,x
O=C(Nc1ccc(Br)cn1)c1ccc2ccccc2c1,n,n,n,n,n,n
CCOC(=O)c1nc(Nc2cc(Cl)ccc2OC)c2ccccc2n1,n,n,n,n,n,n
COC(=O)c1[nH]c2ccc(C)cc2c1NC(=O)C(C)N1CCN(C2CCCCC2)CC1 (centres undefined),n,n,n,n,n,u
FC(F)(F)c1cccc(CN2CCC(c3cc(-c4cccs4)n[nH]3)CC2)c1,n,n,n,n,n,n
COc1ccccc1Oc1nnnn1-c1ccc(C(N)=O)cc1,n,n,n,n,n,-85
CCC(=O)N1CCN(c2ccccc2NC(=O)Cc2ccc(Cl)cc2)CC1,n,n,n,n,n,n
COc1ccc(CN2CCN(Cc3cc4ccccc4o3)CC2CCO)cc1C (centres undefined),n,n,n,n,n,-70.8
Cc1ccc(OCCC(=O)N(CC(=O)Nc2ccccc2C(F)(F)F)Cc2ccco2)cc1,n,n,n,n,n,n
CN1CCCN(CC(O)COCc2cccs2)CC1 (centres undefined),n,n,n,n,n,n
CCOC(=O)C1=C(C)N=C2c3ccccc3C(=O)C2C1c1ccc(Cl)cc1 (centres undefined),n,n,n,n,n,-105
CN1CCn2cnc(C(=O)N[C@@H](Cc3ccccc3)C(=O)OC(C)(C)C)c2C1=O,x,x,x,n,x,n
CCOC(=O)C1(C)CCCN(C(=O)C(c2ccccc2)c2ccccc2)C1 (centres undefined),x,n,n,x,x,x
CCOc1ccc2oc(C(=O)N3CC(C)OC(C)C3)c(C)c2c1 (centres undefined),n,n,n,n,n,n
CN(C)c1ccc(C(C(=O)NCC2CCCO2)N(C(=O)c2snc(C(N)=O)c2N)c2ccccc2)cc1 (centres undefined),n,n,n,n,n,n
COc1ccc(CN(C2CCCCC2C)S(=O)(=O)c2ccc(S(=O)(=O)N(C)C)cc2)cc1OC (centres undefined),n,134,n,n,n,n
O=C(/C=C/c1ccc(Cl)cc1Cl)N1CCN(c2ccccc2[N+](=O)[O-])CC1,n,n,n,u,n,-95
SMILES,TRHR PAM,TRPML1 ag,TRPML1 blocker,hERG WT inh,TRHR agonist,KCNH2 3.1 block
Cc1ccccc1-c1nc(CN2CCC(C(=O)NCCC3=CCCCC3)CC2)c(C)o1,n,n,n,-78,n,-71
O=C(N/N=C/c1ccc(OC(F)F)cc1)c1cc[n+]([O-])cc1,34,n,n,n,n,n
O=C(CN1CCN(Cc2ccccc2)CC1)Nc1ccc([N+](=O)[O-])cc1C(=O)Nc1ccccc1F,n,n,n,-82,n,-103
CCN1C(=O)[C@H]2[C@H]3[C@H](O)[C@H](O)CC(=O)[C@@H]3CC[C@H]2C1=O,x,n,x,x,x,x
O=C(NCCc1ccncc1)Nc1ccccc1,n,n,n,n,n,n
Cn1c(SCC(=O)NCc2ccco2)nnc1-c1cccc(NC(=O)c2ccccc2)c1,x,n,x,x,x,x
COc1cc2ncnc(NCCCN3CCOCC3)c2cc1OC,n,n,n,n,n,-79
COc1ccc(-c2cn3c(n2)sc2cc(C(=O)Nc4ccc(F)cc4Cl)ccc23)cc1,n,n,n,x,n,x
CC(C)(C)OC(=O)N[C@@H](C(=O)OC(C)(C)C)c1ccccc1,n,n,n,n,n,-86
O=C(NCc1ccccc1Cl)c1ccc(CS(=O)(=O)c2ccc(Br)cc2)o1,40,n,n,x,n,x
CCCCCCc1cc2cc(-c3nnc(-c4cc(OC)c(OC)c(OC)c4)o3)c(=O)oc2cc1O,n,n,n,n,n,n
CC12CN3CC(C)(CN(C1)C3c1ccccc1Cl)C2O (centres undefined),n,n,n,n,n,n
O=C(CCNC(=O)c1ccc(Cl)cc1)Nc1ccc(S(=O)(=O)N2CCCCC2)cc1,n,n,n,n,n,n
Cc1ccc(S(=O)(=O)/N=C2/NC(=O)/C(=C/c3cc([N+](=O)[O-])ccc3O)S2)cc1,n,67,n,n,n,n
CCCC(=O)Oc1ccc2[nH]c(C(=O)c3cc4ccccc4[nH]3)cc2c1,x,n,x,x,x,x
O=C(Nc1cccc(Cl)c1)c1nc[nH]c1C(=O)Nc1ccccc1F,x,n,n,-71,x,n
CCCN(CC1CC1)C(=O)CCc1nnc(CCc2c[nH]c3ccccc23)o1,n,n,n,n,n,-98
O=C(COC(=O)C1CCN(c2ccc(C(F)(F)F)cn2)CC1)Nc1ccc(Cl)cn1,n,n,n,n,n,n
COC(=O)CCC(=O)NC1CC(C)(C)Cc2c1cnn2-c1ccc(F)cc1 (centres undefined),38,n,n,n,n,n
Cc1ccc(OCCC(=O)OCC(=O)N2CCN(S(=O)(=O)c3ccc(C)cc3)CC2)cc1,n,n,n,n,n,n
Cc1nn(C)c(C)c1N1C(=O)c2cccc3c(N)ccc(c23)C1=O,n,94.0,n,n,135.2,n
Cc1ccc(Nc2cc(C)nc(-c3ccccc3)n2)cc1,n,n,n,n,n,-77
COc1ccc(S(=O)(=O)N2CCCCCC2)cc1C(=O)Nc1ccccn1,n,n,n,n,n,n
CSc1nc(N)nc2c1ncn2CC(=O)NCCCN1CCCC1=O,x,n,n,n,x,n
COc1ccccc1C(=O)N1CCc2ccccc21,n,n,n,n,n,-73

# Screening results (PubChem)
